About 83,000 compounds went through this panel and 20% of them were active in at least one assay; those are over-represented in the sample as a whole.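 Single-dose data. Exposure time 48 hours. Values below 10 considered active.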 Unmarked numbers belong to inactive results. Active and inactive are the calls of the source.

Data on 15 compounds can be found in PubChem BioAssay (NCI).

Among the test systems are SK-MEL-2 melanoma; SN12C renal; UO-31 renal; ACHN renal; CAKI-1 renal; A498 renal; CCRF-CEM leukemia; MOLT-4 leukemia; TK-10 renal; EKVX NSCLC.
Common to all, as to test: NCI-60 one-dose screen, 48 h (100 = growth as untreated, 0 = no growth, -100 = all killed)
Holding throughout (conditions): 10 µM unless noted

In the case of `COc1cc(C(F)(F)F)ccc1-c1cc(-c2ccc(F)cc2)n[nH]1`, the growth in the assay with SK-MEL-2 melanoma was 118%; in the assay on SN12C renal, 85.2%; in the assay on UO-31 renal it was 59.6%; in the assay on ACHN renal, 77%; in the assay with CAKI-1 renal, 78.4%; in the assay on A498 renal, 95.1%. Also, the growth is 89.8% with CCRF-CEM leukemia and 91.2% in the assay on MOLT-4 leukemia.

Turning to `Cc1ccc2c(c1)c(Sc1ccc(C(=O)NO)cc1)c1n2CN(C)CC1`, the growth in the assay on SK-MEL-2 melanoma is 7.15% (active); in the assay with SN12C renal, 9.16% (active); in the assay on UO-31 renal, 45.9%; with ACHN renal, 26.8%; with CAKI-1 renal it was 62.9%; with A498 renal, 6.35% (active). Besides, the figures for the growth in the assay with CCRF-CEM leukemia and in the assay with MOLT-4 leukemia were -5.94% (active) and -10.5% (active), respectively.

For `CCCCNNC(=O)c1ccc(Br)cc1`, the growth in the assay with SK-MEL-2 melanoma was 44.5%; in the assay on SN12C renal, 75.1%; with UO-31 renal, 25.1%; in the assay with ACHN renal, 71.4%; in the assay with CAKI-1 renal, 60.1%; in the assay with A498 renal it was 30.2%. Moreover, the figures for the growth in the assay with CCRF-CEM leukemia and with MOLT-4 leukemia were 46.6% and 42.1%, respectively.

Turning to `COC(=O)c1ccc(C(=O)Nc2ccccc2N)cc1`, the growth with SK-MEL-2 melanoma is 63%; with SN12C renal, 62.9%; with UO-31 renal it was 36.7%; with ACHN renal it was 88.6%; in the assay with A498 renal, 80.5%; with CCRF-CEM leukemia it was 4.59% (active). Besides, the growth with MOLT-4 leukemia was 30.4%.

With `C(=C\c1ccccc1)/CN1CCN(C(c2ccccc2)c2ccccc2)CC1`, the growth in the assay with SK-MEL-2 melanoma was 104%; in the assay with SN12C renal, 90.4%; with UO-31 renal it was 70.5%; in the assay with ACHN renal it was 95.1%; in the assay with A498 renal it was 69.5%; in the assay on CCRF-CEM leukemia, 94.4%. In addition, the growth with MOLT-4 leukemia was 90.2%.

For `Cc1ccc(S(=O)(=O)N(c2ccc(Cl)cc2)c2ccc(Br)cc2C(=O)O)cc1`, the growth with SK-MEL-2 melanoma is 107%; with SN12C renal, 99.4%; in the assay on UO-31 renal it was 91.4%; with ACHN renal, 105%; in the assay with CAKI-1 renal, 102%; in the assay with A498 renal it was 111%. Moreover, the growth is 102% with CCRF-CEM leukemia and 98.5% in the assay on MOLT-4 leukemia.

On to `COC(=O)c1cc(-c2ccc(C)cc2)n(C(=O)CSc2nc3sc(C(N)=O)c(C)c3c(=O)n2Cc2ccccc2)n1`, for which the growth with SK-MEL-2 melanoma is 110%; in the assay with UO-31 renal, 87.5%; with TK-10 renal, 106%; with ACHN renal it was 98.8%; in the assay on CAKI-1 renal, 97.7%; in the assay on A498 renal, -32.1% (active). Moreover, the growth was 93.2% in the assay with CCRF-CEM leukemia and 95.1% in the assay on MOLT-4 leukemia.

In the case of `COc1ccc(/C=N/NC(=O)c2cnn3c2NC(c2ccccc2)C3)cc1OC1CCCC1` (stereo not drawn), the growth in the assay on SK-MEL-2 melanoma was 107%; in the assay with SN12C renal, 90.7%; in the assay with UO-31 renal it was 80.1%; in the assay with ACHN renal, 95.3%; in the assay with CAKI-1 renal, 77.8%; in the assay with CCRF-CEM leukemia, 90.7%. Also, the growth in the assay with MOLT-4 leukemia is 69.1%.

For `NC(=O)c1cc(I)ccc1NC(=O)COc1ccc(Cl)cc1Cl`, the growth was 79.2% in the assay on SK-MEL-2 melanoma; 103% in the assay on SN12C renal; 83.3% with UO-31 renal; 99% in the assay on ACHN renal; 88.8% in the assay on CAKI-1 renal; 73.9% in the assay on A498 renal. The growth in the assay on CCRF-CEM leukemia is 81.6%; with MOLT-4 leukemia, 80.5%.

`Cn1c2ccc(Cl)cc2c2nn(C(=O)c3ccccc3)c(=O)nc21`: the growth in the assay on SK-MEL-2 melanoma was 100%; with SN12C renal, 103%; in the assay on UO-31 renal, 71.9%; with ACHN renal, 95.2%; in the assay with A498 renal, 112%; in the assay with CCRF-CEM leukemia, 96%. Moreover, in the assay on MOLT-4 leukemia, the growth was 99%.

`Brc1ccc(SCN(CSc2ccc(Br)cc2)Cc2ccccc2)cc1`: the growth in the assay on SK-MEL-2 melanoma was 94.6%; in the assay on SN12C renal, 27.3%; in the assay on UO-31 renal it was 39%; in the assay with ACHN renal it was 87.3%; in the assay with A498 renal it was 56.3%; in the assay with CCRF-CEM leukemia, 4.88% (active). Besides, the growth with MOLT-4 leukemia was 17%.

In the case of `C=CC(=O)N1CC2(CCC(n3nc(-c4ccc(Oc5ccccc5)cc4)c4c(N)ncnc43)CC2)C1`, the growth in the assay with SK-MEL-2 melanoma is -89.7% (active); with SN12C renal it was -10.7% (active); in the assay with UO-31 renal, -63.7% (active); in the assay on CAKI-1 renal, -75.1% (active); in the assay on A498 renal, -93.2% (active); in the assay on CCRF-CEM leukemia, -6.08% (active). In addition, in the assay with MOLT-4 leukemia, the growth is -28.2% (active).

With `COc1ccc(C2CC(c3cc(OC)c(OC)c(OC)c3)=NN2c2ccc(S(N)(=O)=O)cc2)cc1` (stereo not drawn), the growth was 83.2% in the assay on SK-MEL-2 melanoma; 73.7% in the assay with SN12C renal; 29.8% in the assay with UO-31 renal; 67.3% with CAKI-1 renal; 44.5% in the assay with A498 renal; 41.3% with CCRF-CEM leukemia.

For the compound `C[C@@H](Oc1cc(-c2cnn(C3CC4(CCCNC4)C3)c2)cnc1N)c1c(Cl)ccc(F)c1Cl` (stereo partly drawn), the growth in the assay on SK-MEL-2 melanoma is -47.8% (active); in the assay with SN12C renal it was 21.7%; in the assay with UO-31 renal, 29.7%; with ACHN renal, 29.5%; with CAKI-1 renal, 56.6%; in the assay with A498 renal it was -10.4% (active). Further, the growth in the assay on CCRF-CEM leukemia was -6.75% (active); with MOLT-4 leukemia, -7.46% (active).

For the compound `CCC12CCC3c4ccc(O)cc4CCC3C1CC(O)C2O` (stereo not drawn), the growth with EKVX NSCLC was 83.7%; with SN12C renal it was 82.5%; in the assay with UO-31 renal, 65.9%; in the assay with TK-10 renal it was 85.3%; with ACHN renal, 103%; in the assay with CAKI-1 renal it was 59.4%. Further, the figures for the growth with A498 renal, in the assay with CCRF-CEM leukemia and in the assay with MOLT-4 leukemia were 67.1%, 85.4% and 69.4%, respectively.
